# The supplement of paper PMC10105736
# ± gives the standard deviation of the averaged measurements.
# B1: ref(2)P (protein)
# chain: MPEKLLKITYQGAGPQKKINAYLRMPSQNYTILRREIELYLFQERQLPKCDVRTFWIDADKDEIEIVNQNDYEIFLAKCESNMHVQVAPLAPVEEPKATKQEGSSANAEAPSVDDPSNFTIHDAVECDGCGLAPLIGFRYKCVQCSNYDLCQKCELAHKHPEHLMLRMPTNNGPGMVDAWFTGPGLGRRSGRRSRGHCPFQETNQADPAGEPARDSRRERRQARRHAGVLTQFVEMMTNLPLNTTTATAPAEPQKPKAAEQTESPPQAEPTVTAEKAAESEAKPTEPKKVNTDQSVPRTEDPVTTPRSTQPTTPVINLDNISQIVPPEYMSAGIEILNNFSEMFSKIIDTTEGGDSGIFAPSTTPSAENKKPEEQGQSSGQSGASSANQSAVPSAAPSANQSNVPSANQSATPSISGSIPDAQLETEPLNPKPSETTTETEQERRRSDSLDPEWQLIDNAYSANNSNLINLDTTNPTAAPQEPVRDFGQLGELLRQHMNEEARVEQASANTQTAQVDTVSTSTSTTSVTTNSVGTSPAAPDDKRTVPVYHTDESINKSIHAMMAMGFSNEGAWLTQLLESVQGNISAALDVMNVSQNRN
# B2: cid (protein)
# chain: MPRHSRAKRAPRPSANNSKSPNDDDTAFRSPEPEDGTDYGLEFTTSQLTLQDNNRRSSTLRRDAGRRQPAARDSSTSGEEEDQENRYPTTRSPQTRRMTVQQESKTRAAGPVAAQNQTRRRKAANPMSRAKRMDREIRRLQHHPGTLIPKLPFSRLVREFIVKYSDDEPLRVTEGALLAMQESCEMYLTQRLADSYMLTKHRNRVTLEVRDMALMAYICDRGRQF
# B3: Dsp1 (protein)
# chain: MEHFHQIQQTIQHYQQQLAAQQQQQVQQQQLQQHQVVVQQNQQQAHQNSSNTTAGVGTQQLFTYKMASSFPNPATTMAQVVATSNAAGTTGYDYRLNMAQAAAAAAVPGSQWWYSAANQGQVDANTAAQLQHQQQQQQQQQQQQQQQHQQQQQMQQQQQQQNVINSASPMSRVKADAKPRGRMTAYAYFVQTCREEHKKKHPDETVIFAEFSRKCAERWKTMVDKEKKRFHEMAEKDKQRYEAEMQNYVPPKGAVVGRGKKRKQIKDPNAPKRSLSAFFWFCNDERNKVKALNPEFGVGDIAKELGRKWSDVDPEVKQKYESMAERDKARYEREMTEYKTSGKIAMSAPSMQASMQAQAQKAALLAAAAQQQHQQLEEQHDDDDGDGDDDENQ
# B4: PGRP-LC (protein)
# chain: MPFSNETEMSQCSNAKRRVNDPLTGPKNCSTSSTDSGVILNDNVAAFRPEKETKDRGTGEGQFQSKSEEKTESKRISVEHTVNITTENVGKTSSPAVSIRSTTISVVSIDDNAIDSSSIDSDSEAEAEDYTVQKLGHQVTYPPNSSHLRDLNQGLTVISRHVAPGEAAVPPPNPLEAGIVAKQILNGNLAVATPTSPAGGATQGIGSIALTNSTDVTFGDKHFYEGPVTIQQFLIDNRDKWKPGEGPAGGQDNPAFNGGPSTNGSAPGSKHEDPAQTPPICPFLPNTVGRKAVTVTVVFVTLTFLLGIVLATTTNLFGKTLNQSKIRDDDDYRQNIPINSTIDLDNIGGGLILRFVERQQWLAQPPQKEIPDLELPVGLVIALPTNSENCSTQAICVLRVRLLQTYDIESSQKCDIAYNFLIGGDGNVYVGRGWNKMGAHMNNINYDSQSLSFAYIGSFKTIQPSAKQLSVTRLLLERGVKLGKIAPSYRFTASSKLMPSVTDFKADALYASFANWTHWS
# B5: Psc (protein)
# chain: MMTPESKAIQPAAATTKQTAEATATTTMAHTQQKSQLSTLAKTTTTTATNKAAKSVVSNANSSGNNSSKKLALSQSQKTTTTTTPPTTTTTTTAAAAAEATTNADKMQKQQQLKQQLFAACSIKVKSENTLATTANAALAAATTTTTTATPALATGKAAKTILENGIKKESTPPAVESVEASSSSSSSSSSSSSSSSSWPTTRRATSEDASSNGGASADEEKSEEDPTAAVAASSTATTTSDLATTSRPRPVLLTAVNPHIICHLCQGYLINATTIVECLHSFCHSCLINHLRKERFCPRCEMVINNAKPNIKSDTTLQAIVYKLVPGLYERELMRKRAFYKDRPEEAALATPEQRGDDTEHLIFSPSDDMSLSLEYAELGELKTDSEPELVDTLRPRYLQCPAMCRVSHLKKFVYDKFEIDAQRFSIDIMYKVKTIVLLDYYTLMDIAYIYTWKRDAPMRFYYRVYESPQPLVKPAPRRVLPLKLEKQERENQEQQLAVEVASSKVEPVSLPEDQKAEASIKVEEQESTREIVKEVIKDVAATPPTETLKLVINRNMLDKREKSHSPQMSSKSSSKSSPCTPVSSPSEPNIKLKIDLSKQNSVTIIDMSDPERREIVKPLKPEKESRSKKKDKDGSPKSSSSSSSSSSGERKRKSPSPLTVPPLTIRTERIMSPSGVSTLSPRVTSGAFSEDPKSEFLKSFALKPIKVKVESPERTLNNRAITPPSPSVQQSASPKSKGNNLDDSILMKPPSCMPPKSIASSKRKSKEPVKAVSKKQKLSPPLPTVDFKIRLPVTNGNSSGTASPKIEKPLMPPPAKPPMLAPRKLQPSAQFAPPPSPIHHHAGVQMSAPGNRTPIAKRYQPILPKASRPNPFANIPNDVNRLLKDAGTEIKSIGGGSVENNSNAAQKPHLYGPKGESKMGPPALPATTPSQGNKNVGKQAGNLPMSAPPNKGNSSNNYLNLALFNSSKCKGKEAPPGCRTPMYTPNSPIYSPSSPQYVPSYNIPTMPTYKYTPKPTPNSGSGNGGSGSYLQNMLGGGNGGSLGGLFPSPPTKSDQNTNPAQGGGGSSSATQSGGNNGIVNNNIYMPNEDAPEKQQVKVKSLLNSCNINIPSSLSITISRDNGDSSSPNNGQHPKHKSPVNNYIEIVKLPDQPQDQVQAAKEAQKRQSPPAAVPGHLAAKLPPPPPSKAIPSPQHLVSRMTPPQLPKVATPPPPSSPRVITPPKTSPPANAAKVTPLKPVLTPTQVDKKTPSPEKRTAAQMGSHSPTASENKSPKGGPAGVANSTGGAQNGDPAAKKFRPILPRQNGMPELAPKLPTLAPFVGFNPLQNPAAGKKVPPSKKSPNAGAAAHQSGQQKLVNGGQSQPAQQKTSPPAQKNQQQVKKVSKNPTPPPPSLPAVGKMMPHPVMHSQNAPLSIASSASAAAVASGQLDLSNFLKENLRRVHAAQAAQAAQVAAAANQSNMMYNLAQMGHMTPAMYNYQQAYFREQLSRMQRVGNEVFNDYLQKLKTAAATGGGGPVEGELKPMLPTVTLPSPGATPPAASPKTSPLPAGKLTAAATAPQTKGNSSSGAANARQQTAATGNNGATVPAASLPPATKSK
# Tests used:
# Test in all cases: MAPPIT interaction score (arbitrary units); higher = stronger binary interaction signal, active = hit call of the paper;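 active = MAPPIT score above the 99th percentile of random reference set scores in the same batch; inactive = at or below it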
# Pbgd = details: pair source set: RRS
# ScpX = details: MAPPIT configuration: N-N; pair source set: Curagen_high_conf
# Osi8 = details: MAPPIT configuration: N-C; pair source set: RRS
# PAN3 = details: pair source set: RRS
# PGRP-LC = details: pair source set: Lit-BM-16
# Pc = details: pair source set: Lit-BM-16
# 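Further: HEK293T cells with Epo stimulation, STAT-responsive firefly luciferase reporter, fold induction versus unstimulated cells divided by the larger fold induction of two negative controls lacking either bait or prey.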
binder,measurement,setting,value
B1,MAPPIT interaction score,Pbgd; MAPPIT configuration: N-C,-0.0221 (inactive)
same,MAPPIT interaction score,Pbgd; MAPPIT configuration: N-N,0.0139 (inactive)
same,MAPPIT interaction score,ScpX,0.0182 (inactive)
B2,MAPPIT interaction score,Osi8,-0.541 (inactive)
B3,MAPPIT interaction score,PAN3; MAPPIT configuration: N-C,0.573 (inactive)
same,MAPPIT interaction score,PAN3; MAPPIT configuration: N-N,0.707 (inactive)
B4,MAPPIT interaction score,PGRP-LC; MAPPIT configuration: N-C,-0.131 (inactive)
same,MAPPIT interaction score,PGRP-LC; MAPPIT configuration: N-N,2.43 ± 0.6
B5,MAPPIT interaction score,Pc; MAPPIT configuration: N-C,1.11 (inactive)
same,MAPPIT interaction score,Pc; MAPPIT configuration: N-N,-0.137 (inactive)
